D2 ag-1 – activates the human D2 dopamine receptor; activation, % at 2 µM; 340,000 tested, 0.53% active; HEK293 T-REx D2 cells, calcium flux agonist mode;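 active = activation over 3 SD above normal in the single-dose calcium agonist read, cut at about 30% in these data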; note: 0% is about no effect
Target sequence (P14416 whole entry, looked up): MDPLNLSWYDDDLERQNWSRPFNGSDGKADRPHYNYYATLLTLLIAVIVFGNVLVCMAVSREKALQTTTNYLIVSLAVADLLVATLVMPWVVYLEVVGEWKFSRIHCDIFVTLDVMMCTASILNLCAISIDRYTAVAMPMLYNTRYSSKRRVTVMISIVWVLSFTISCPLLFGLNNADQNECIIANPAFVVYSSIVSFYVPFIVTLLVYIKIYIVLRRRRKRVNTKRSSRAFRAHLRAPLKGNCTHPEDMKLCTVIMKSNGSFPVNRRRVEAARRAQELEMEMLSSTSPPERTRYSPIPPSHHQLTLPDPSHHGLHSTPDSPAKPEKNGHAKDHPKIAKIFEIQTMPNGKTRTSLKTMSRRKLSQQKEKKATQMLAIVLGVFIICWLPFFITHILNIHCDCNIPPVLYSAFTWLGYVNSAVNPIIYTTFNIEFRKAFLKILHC
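Tetracycline-induced HEK293 T-REx cells with force-coupled D2 receptor, plated overnight at 30 C, loaded with no-wash calcium dye. After a 10 s baseline, compound was pin-added and calcium flux read kinetically for 180 s; calcium rises flagged agonists.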
D2 antagonist – antagonizes the human D2 dopamine receptor. 340,000 tested, 2% active. HEK293 TREx D2 cells, calcium flux, dopamine EC80. P14416. inhibition, % at 10 µM; in the data active = inhibition above about 30%; inactive = below that, where a call was filed; note: 0% is about no effect
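Read-out: kinetic calcium fluorescence (1 cycle/s) in inducible HEK293 T-REx D2 cells after an EC80 dopamine addition that followed 180 s compound preincubation. Loss of the dopamine response indicates antagonism.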
D2 PAM-1 – positive allosteric modulators of human D2 dopamine receptor; P14416; potentiation, % (test concentration not listed); DiscoveRx D2 beta-arrestin cells, luminescence, 90 min; 100% = 57 uM dopamine signal; 360,000 tested, 0.23% active; in the data active = potentiation above about 50%; inconclusive = mostly about 30% to 49%
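D2 cells co-treated with compound plus 50 nM dopamine (EC20) for 90 min at 37 deg C to detect potentiation. Beta-arrestin recruitment was read as enzyme-fragment luminescence after 1 h at ambient temperature. Full response was set by 57 uM dopamine.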
D2 ag-2 – human D2 receptor agonism in beta-arrestin assay. P14416. DiscoveRx PathHunter D2 beta-arrestin, luminescence, 90 min; 100% = 57 uM dopamine signal. activation, % (no concentration beside the values). 360,000 tested, 0.084% active; in the data active = activation above about 40%; inconclusive = between about 15% and that limit
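DiscoveRx PathHunter D2 beta-arrestin cells (2,100/well) attached overnight, then compound-stimulated 90 min at 37 C in HBSS/10 mM HEPES/0.1% Tween-20 buffer; beta-galactosidase complementation read by luminescence after 1 h at ambient temperature. Dopamine 57 uM final (EC100) as control.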
D2 PAM-2 – D2 dopamine receptor (human) potentiation; AID 485347; HEK293 T-REx D2, calcium flux, EC20 dopamine potentiation; potentiation, % at 10 µM; 340,000 tested, 0.34% active; P14416;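 active = potentiation over 3 SD above the plate norm, cut at about 30% in these data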; note: 0% is about no effect
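Cells plated with tetracycline inducer and held overnight at 30 C; calcium dye loaded 30–90 min at room temperature; baseline taken, compound added and read 180 s; EC20 dopamine then added and read 180 s.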
* marks the source's active call; other numbers are inactive results; ? = inconclusive; nt = no result given. The list is not random: actives were taken first. Their share in the collection is about 2.4%.

SMILES | D2 ag-1 | D2 antagonist | D2 PAM-1 | D2 ag-2 | D2 PAM-2
CC(=O)N1c2ccccc2C(=O)C1N1CCN(c2ccccc2F)CC1 (stereo not given) | nt | nt | nt | nt | 3
CCc1nnc(SCc2nc(-c3ccccc3)oc2C)c2cc3sccc3n12 | 0 | nt | nt | nt | 3
CC(NC(=O)c1ccc(Cl)cc1)c1nnc(SCc2ccc([N+](=O)[O-])cc2)n1C (stereo not given) | 1 | 32* | -4 | 1 | -11
COc1ccc(Nc2nc(N)nc(CSc3nc(C)cc(C)n3)n2)cc1 | nt | nt | 3 | -4 | 5
O=C(C1CCN(S(=O)(=O)c2ccccc2)CC1)N1CCN(c2ccccc2F)CC1 | -1 | 32* | -3 | -2 | 10
CCOc1ccccc1CNC(=O)C1CCN(c2nnc(-n3c(C)ccc3C)s2)CC1 | 0 | nt | nt | nt | 0
CCC(Oc1ccc(C)cc1)C(=O)Nc1ccc(S(=O)(=O)Nc2nccs2)cc1 (stereo not given) | 2 | 14 | -6 | -3 | 42*
O=c1[nH]c(Nc2ccc3c(c2)OCCO3)nnc1Cc1ccc(Cl)cc1 | 0 | 33* | -4 | -1 | 2
Oc1ccc(C(=S)N2CCN(Cc3ccccc3)CC2)cc1 | 0 | -13 | -18 | -2 | -10
CCc1cccc(C)c1NC(=O)c1cc(C)nc2c1c(C)nn2-c1cccc(Cl)c1C | 0 | nt | nt | nt | 3
O=C(Cn1ccc2cc(S(=O)(=O)N3CCCCCC3)ccc21)NCc1cccc(Cl)c1 | -1 | nt | nt | nt | 20
Clc1ccccc1CN1CCN(CCCc2ccccc2)CC1 | 0 | 65* | -21 | -4 | -25
Cc1cccc(C(=O)NC(=S)NNC(=O)c2ccccc2Cl)c1 | 31* | 25 | -12 | 1 | 6
O=C(NCCCN1CCc2ccccc2C1)Nc1ccc(Br)cc1 | 0 | 31* | -34 | 1 | -19
Cc1ncoc1C(=O)N1CCc2c([nH]c3ccccc23)C1C1CCCCC1 (stereo not given) | 0 | -10 | -2 | 1 | 1
Cc1cc2nc(/C(C#N)=C/c3ccncc3)[nH]c2cc1C | 2 | 36* | -12 | 2 | -9
O=C(Oc1ccccc1C(=S)N1CCOCC1)c1ccc([N+](=O)[O-])cc1[N+](=O)[O-] | 1 | -13 | 58* | ? | -4
Oc1ccc(/C=N/N2CCCCC2)c(O)c1O | nt | nt | 9 | 2 | nt
Oc1c(C(c2ccccc2)N2CCN(c3cccc(Cl)c3)CC2)sc2nc(-c3ccco3)nn12 (stereo not given) | -4 | nt | nt | nt | 4
COc1ccccc1CO/N=C/NC(=O)c1c(OC)ccnc1Oc1ccc(F)cc1 | 1 | 37* | -3 | -2 | 13
CCOC(=O)c1cc2occc2n1Cc1c(F)cccc1Cl | 0 | 31* | -10 | -4 | -3
COCCN(C(=O)CCC(=O)Nc1cc(C)on1)C(C(=O)NC(C)(C)C)c1ccccc1Cl (stereo not given) | -3 | 45* | -2 | 1 | nt
Cc1cccc(Cn2ncc(Cl)c(Cl)c2=O)c1 | -1 | -8 | 2 | 0 | 12
O=C1CC2(CCCC2)CC(=O)N1CCCCN1CCN(c2ncccn2)CC1 | 4 | 88* | -35 | -3 | -30
COc1cccc(CN2CC(C(=O)NCc3cccc(Cl)c3)CCC2=O)c1 (stereo not given) | 1 | -5 | 0 | 4 | -9
SMILES | D2 ag-1 | D2 antagonist | D2 PAM-1 | D2 ag-2 | D2 PAM-2
CCOc1ccc(-c2nc(CSCC(=O)NC3CCN(Cc4ccccc4)CC3)c(C)o2)cc1 | nt | nt | -27 | -2 | nt
CCOc1cc(C(=O)Nc2cccc3cccnc23)cc(OCC)c1OCC | nt | nt | nt | nt | 2
COc1cc(/C=C2\S/C(=N/S(=O)(=O)Cc3ccccc3)NC2=O)c([N+](=O)[O-])cc1OC | nt | nt | -15 | -5 | 1
CCOc1ccccc1N1CCN(Cc2cnc(-c3ccccc3)[nH]2)CC1 | 0 | 78* | -6 | 2 | -24
CN1CCN(C2=Cc3ccccc3Sc3cc(F)c(Cl)cc32)CC1 | 1 | 74* | -45 | -2 | -26
CCC(C)(C)NC(=O)C(c1cccnc1)N(C(=O)c1csnn1)c1ccccc1 (stereo not given) | 0 | 5 | -31 | -19 | 40*
